Laboratory results taken from the supplement of paper PMC6992640.
Counter-ions that a name gives are not always drawn. ± gives the standard deviation of the averaged measurements.

Key:
Test in all cases: cell viability (% of vehicle); higher = less cytotoxic
Conditions in all cases: 10 µM; 72 h
[1] = tested on: HCI01 (cells of a triple-negative basal-like breast cancer xenograft)
[2] = tested on: HCI03 (cells of an ER-positive luminal breast cancer xenograft)
[3] = tested on: HCI09 (cells of a triple-negative luminal androgen receptor type breast cancer xenograft)
[4] = tested on: HCI11 (cells of an ER-positive luminal breast cancer xenograft)
[5] = tested on: HCI13 (cells of an ER-positive luminal breast cancer xenograft)
[6] = tested on: HCI16 (cells of a triple-negative basal-like breast cancer xenograft)
[7] = tested on: UCD52 (cells of a triple-negative basal-like breast cancer xenograft)
[8] = tested on: WHIM2 (cells of a triple-negative basal-like breast cancer xenograft)
[9] = tested on: WHIM30 (cells of a triple-negative basal-like breast cancer xenograft)
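Note: PDX cells carrying CMV promoter-driven luciferase, viability read as total photon flux per second by IVIS imaging following D-luciferin, vehicle control 0.1% DMSO.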

Row | SMILES | cell viability [1] | cell viability [2] | cell viability [3] | cell viability [4] | cell viability [5] | cell viability [6] | cell viability [7] | cell viability [8] | cell viability [9]
1 | CN(CC/C=C1C2=CC=CC=C2C=CC3=CC=CC=C3\1)C.Cl [Cyclobenzaprine HCl] | 98.1 ± 17 | 95.1 | 73.5 ± 0.81 | 84.5 | 131 ± 4.4 | 92.3 | 76.4 ± 0.93 | 89.6 ± 14 | 89.9 ± 1.5
2 | Cl.Cl.NC(=NCCCCCCN=C(N)N=C(N)Nc1ccc(Cl)cc1)N=C(N)Nc1ccc(Cl)cc1 [Chlorhexidine HCl] | 99.4 ± 3 | 88.3 | 89.7 ± 3 | 76 | 96.44 ± 0.43 | 124 | 92.8 ± 7.6 | 108 ± 4.1 | 82.3 ± 3.8
3 | CCCC1CC(C(=O)NC(C(C)Cl)C2OC(SC)C(O)C(O)C2O)N(C)C1 (stereo unspecified) [Clindamycin] | 142 ± 42 | 124 | 83 ± 23 | 106 | 76.4 ± 12 | 122 | 96.8 ± 12 | 117 ± 13 | 116 ± 7.1
4 | CS(=O)(=O)O.CS(=O)(=O)O.N=C(N)c1ccc2cc(OC(=O)c3ccc(N=C(N)N)cc3)ccc2c1 [Nafamostat Mesylate(FUT-175)] | 110 ± 13 | 82 | 43.9 ± 4.1 | 82.1 | 95.5 ± 20 | 98.4 | 106 ± 13 | 100 ± 34 | 105 ± 13
5 | Cl.O=C1Cc2cc(CCN3CCN(c4nsc5ccccc45)CC3)c(Cl)cc2N1 [Ziprasidone HCl] | 45.7 ± 12 | 78.6 | 33.8 ± 21 | 57.8 | 45.9 ± 5.8 | 46.5 | 130 ± 9.5 | 38.1 ± 5.7 | 123 ± 11
6 | CNCC(O)c1cccc(O)c1.Cl (stereo unspecified) [Phenylephrine HCl] | 110 ± 2.1 | 126 | 103 ± 22 | 105 | 78 ± 4.8 | 97.2 | 87.5 ± 4.1 | 86.1 ± 7.8 | 109 ± 7.6
7 | OCC1OC(c2ccc(Cl)c(Cc3ccc(OC4CCOC4)cc3)c2)C(O)C(O)C1O (stereo unspecified) | 94.9 ± 15 | 132 | 90.7 ± 14 | 84.1 | 87.5 ± 14 | 113 | 94 ± 1.7 | 112 ± 7 | 114 ± 9.9
8 | Cl.O=S(=O)(c1cccc2cnccc12)N1CCCNCC1 [Fasudil (HA-1077) HCl] | 81.6 ± 18 | 93.4 | 69.3 ± 9.2 | 76.2 | 79.6 ± 5.5 | 122 | 60.4 ± 9.9 | 87.3 ± 2.9 | 92.1 ± 12
9 | CCCCCOC(=O)Nc1nc(=O)n(C2OC(C)C(O)C2O)cc1F (stereo unspecified) [Capecitabine] | 142 ± 26 | 114 | 139 ± 24 | 124 | 165 ± 25 | 120 | 112 ± 4 | 108 ± 6.9 | 162 ± 33
10 | CC(O)C1C(=O)N2C(C(=O)O)=C(SC3CNC(C(=O)N(C)C)C3)C(C)C12.O.O.O (stereo unspecified) [Meropenem trihydrate] | 104 ± 8.7 | 81.8 | 127 ± 32 | 92.4 | 95 ± 0.96 | 96.2 | 89.6 ± 5.1 | 99.4 ± 7.5 | 78.309 ± 0.071
11 | O=C(O)CCCN1CCC(OC(c2ccc(Cl)cc2)c2ccccn2)CC1.O=S(=O)(O)c1ccccc1 (stereo unspecified) [Bepotastine Besilate] | 155 ± 45 | 131 | 112 ± 1.6 | 96.6 | 121 ± 6.6 | 128 | 87.6 ± 21 | 87.7 ± 5.1 | 138 ± 10
12 | CCOc1ccc(NC(C)=O)cc1 [Phenacetin] | 139 ± 6 | 136 | 96.9 ± 17 | 96.7 | 102 ± 3.9 | 122 | 82 ± 12 | 98.7 ± 10 | 94.4 ± 11
13 | C=C[C@]1(C)C[C@@H](OC(=O)CSC(C)(C)CNC(=O)[C@H](N)C(C)C)[C@]2(C)[C@H](C)CC[C@]3(CCC(=O)[C@H]32)[C@@H](C)[C@@H]1O [Valnemulin HCl] | 90.1 ± 7.2 | 107 | 66 ± 3.6 | 91.8 | 63.2 ± 0.68 | 120 | 78.3 ± 4.9 | 102 ± 20 | 114 ± 3
14 | N[C@@H](CCC(=O)N[C@@H](CS)C(=O)NCC(=O)O)C(=O)O [L-Glutathione Reduced] | 103 ± 5.7 | 115 | 107 ± 4 | 85.3 | 104 ± 6.7 | 113 | 99.8 ± 5.5 | 98.6 ± 5 | 131 ± 2.4
15 | O=C(O)COCCN1CCN(C(c2ccccc2)c2ccc(Cl)cc2)CC1 (stereo unspecified) [Cetirizine] | 108 ± 5.1 | 95.2 | 97.2 ± 2.1 | 93.5 | 108 ± 2.5 | 74.6 | 92.6 ± 3.8 | 94.8 ± 4.7 | 128 ± 9.9
16 | Cc1ccnc2c1NC(=O)c1cccnc1N2C1CC1 [Nevirapine] | 112 ± 2.5 | 105 | 122 ± 49 | 113 | 96.5 ± 3.9 | 96 | 96.8 ± 6.9 | 93.1 ± 23 | 130 ± 5.6
17 | CO/N=C(\C(=O)N[C@@H]1C(=O)N2C(C(=O)O)=C(CSc3nc(=O)c(O)nn3C)CS[C@H]12)c1csc(N)n1 [Ceftriaxone Sodium Trihydrate] | 148 ± 45 | 111 | 98.6 ± 26 | 101 | 77.6 ± 1.9 | 125 | 106 ± 1.4 | 130 ± 13 | 109 ± 2.1
18 | CC(=O)Oc1cccc2c1C(=O)c1c(OC(C)=O)cc(C(=O)O)cc1C2=O [Diacerein] | 57 ± 39 | 93.9 | 79.1 ± 34 | 77.8 | 109 ± 11 | 146 | 98.6 ± 6.8 | 123 ± 39 | 60.3 ± 16
19 | CC(C)(C)NCC(O)c1cc(O)cc(O)c1.CC(C)(C)NCC(O)c1cc(O)cc(O)c1.O=S(=O)(O)O (stereo unspecified) [Terbutaline Sulfate] | 114.4 ± 0.83 | 110 | 98.9 ± 20 | 109 | 88.5 ± 2.1 | 127 | 79.6 ± 5.6 | 106 ± 18 | 123 ± 6
20 | C[N+](C)(CCOc1ccccc1)Cc1ccccc1.O=C(O)c1cc2ccccc2cc1[O-] [Bephenium Hydroxynaphthoate] | 121 ± 9.4 | 127 | 128 ± 23 | 125 | 103 ± 21 | 104 | 89.6 ± 12 | 112 ± 22 | 151 ± 20

Row | SMILES | cell viability [1] | cell viability [2] | cell viability [3] | cell viability [4] | cell viability [5] | cell viability [6] | cell viability [7] | cell viability [8] | cell viability [9]
21 | CCC1OC(=O)C(C)C(OC2CC(C)(OC)C(O)C(C)O2)C(C)C(OC2OC(C)CC(N(C)C)C2O)C(C)(O)CC(C)CN(C)C(C)C(O)C1(C)O.O.O (stereo unspecified) [Azithromycin Dihydrate] | 110 ± 9 | 114 | 101 ± 10 | 112 | 144 ± 5 | 104 | 85.4 ± 1.5 | 102 ± 2.7 | 89 ± 1.7
22 | CCC1=CC2CN(C1)Cc1c([nH]c3ccccc13)C(C(=O)OC)(c1cc3c(cc1OC)N(C)C1C(O)(C(=O)OC)C(OC(C)=O)C4(CC)C=CCN5CCC31C54)C2 (stereo unspecified) [Vinorelbine] | 100 ± 15 | 105 | 70.5 ± 25 | 78.5 | 46 ± 4.7 | 167 | 57.5 ± 23 | 60.5 ± 12 | 96.7 ± 3.6
23 | CC(=O)N(c1onc(C)c1C)S(=O)(=O)c1ccc(N)cc1 [Sulfisoxazole Acetyl] | 90.9 ± 1.4 | 116 | 90.9 ± 11 | 95.7 | 95.2 ± 3.5 | 104 | 92.77 ± 0.54 | 106 ± 3.9 | 103 ± 1.9
24 | O=C1CCC(C(=O)N2CSCC2C(=O)O)N1 (stereo unspecified) [Pidotimod] | 93.1 ± 30 | 137 | 96.2 ± 5.1 | 96.7 | 132 ± 3.4 | 108 | 98.5 ± 9.8 | 90 ± 22 | 122 ± 2.3
25 | Cc1cc(C)cc(OCC2CNC(=O)O2)c1 (stereo unspecified) [Metaxalone] | 100 ± 16 | 155 | 108.2 ± 0.2 | 100 | 120 ± 9.4 | 137 | 105 ± 6.4 | 111 ± 4.7 | 102 ± 3
26 | COC(=O)C1=COC(OC2OC(CO)C(O)C(O)C2O)C2C(CO)=CCC12 (stereo unspecified) [Geniposide] | 104 ± 24 | 158 | 104 ± 21 | 98.3 | 95.3 ± 7.7 | 116 | 116 ± 1.3 | 83.6 ± 4.8 | 96.53 ± 0.79
27 | Cl.Cl.Clc1ccc(Nc2nnc(Cc3ccncc3)c3ccccc23)cc1 [Vatalanib (PTK787) 2HCl] | 136 ± 53 | 104 | 54.7 ± 2.1 | 92.3 | 45.8 ± 8.3 | 76.5 | 55.4 ± 5 | 46 ± 19 | 93.2 ± 2.6
28 | CCOc1cc(CC(=O)NC(CC(C)C)c2ccccc2N2CCCCC2)ccc1C(=O)O (stereo unspecified) [Repaglinide] | 88 ± 1.1 | 131 | 117 ± 15 | 111 | 80.3 ± 12 | 118 | 80.672 ± 0.07 | 96.8 ± 5.5 | 126 ± 18
29 | S=P(N1CC1)(N1CC1)N1CC1 | 109 ± 26 | 143 | 104 ± 1.4 | 103 | 111.3 ± 0.35 | 120 | 96.8 ± 5.2 | 83.8 ± 23 | 119 ± 11
30 | CCN(CCCc1ccccc1)CCCc1ccccc1.O=C(O)CC(O)(CC(=O)O)C(=O)O [Alverine Citrate] | 99.4 ± 3.5 | 95.5 | 104 ± 10 | 94.6 | 190 ± 4.8 | 118 | 59.9 ± 0.87 | 88.6 ± 4 | 102 ± 15
31 | C[N+](C)(C)CCOC(=O)CCC(=O)OCC[N+](C)(C)C.O.O.[Cl-].[Cl-] [Succinylcholine Chloride Dihydrate] | 109 ± 8 | 104 | 96.9 ± 9.6 | 97.2 | 112 ± 16 | 101 | 61.6 ± 1.2 | 89.3 ± 5.8 | 133 ± 22
32 | CC(C=CC1=C(C)CCCC1(C)C)=CC=CC(C)=CC(=O)O [Isotretinoin] | 139 ± 2 | 109 | 91.69 ± 0.3 | 122 | 119 ± 3.2 | 105 | 190 ± 2.4 | 91.5 ± 10 | 142.94 ± 0.0078
33 | C=CCc1cc(OC)c(O)c(C(=O)NCCO)c1 [Alibendol] | 98.3 ± 18 | 139 | 107 ± 17 | 110 | 68 ± 5 | 133 | 109 ± 3.4 | 115 ± 23 | 138 ± 20
34 | CCC1OC(=O)C(C)C(OC2CC(C)(OC)C(O)C(C)O2)C(C)C(OC2OC(C)CC(N(C)C)C2O)C(C)(O)CC(C)C(=O)C(C)C(O)C1(C)O (stereo unspecified) [Erythromycin] | 106 ± 13 | 101 | 96.7 ± 12 | 92.7 | 77.2 ± 9.7 | 113 | 95 ± 17 | 118 ± 36 | 167.6 ± 0.38
35 | COc1cc(C2Oc3cc(C4Oc5cc(O)cc(O)c5C(=O)C4O)ccc3OC2CO)ccc1O (stereo unspecified) [Silymarin] | 111 ± 32 | 129 | 102 ± 19 | 89.4 | 127 ± 3.3 | 116 | 107.79 ± 0.095 | 93.6 ± 18 | 91.7 ± 2
36 | CN(C)C(=N)N=C(N)N.Cl [Metformin HCl] | 100 ± 14 | 123 | 92.5 ± 13 | 86.2 | 102 ± 6.9 | 117 | 82.2 ± 4.7 | 91.7 ± 3.1 | 136 ± 14
37 | COC(=O)C1=C(C)NC(C)=C(C(=O)OC)C1c1ccccc1[N+](=O)[O-] [Nifedipine] | 82.2 ± 18 | 130 | 66.9 ± 6.3 | 71.2 | 93.3 ± 14 | 111 | 92.25 ± 0.35 | 92.3 ± 17 | 110.7 ± 0.67
38 | CC1(C)SC2C(NC(=O)C(NC(=O)N3CCNC3=O)c3ccccc3)C(=O)N2C1C(=O)[O-].[Na+] (stereo unspecified) [Azlocillin sodium salt] | 97.6 ± 24 | 131 | 104 ± 17 | 104 | 76.5 ± 9.1 | 130 | 97.766 ± 0.039 | 106 ± 29 | 125 ± 12
39 | COC(=O)C1CC2=CC(=O)CCC2(C)C23OC2CC2(C)C(CC[C@]24CCC(=O)O4)C13 (stereo partly specified) [Epleremone] | 90.4 ± 5.2 | 105 | 100 ± 24 | 90.1 | 94.7 ± 9.2 | 116 | 100 ± 7.6 | 108 ± 4.6 | 114 ± 3.4
